“And” between values parts separate entries of the source, which are not always exact repeats. Identical values can stand only once. A number with no mark means an inactive call. The source made the active and inactive calls. The call rests on the fitted dose curve. Where a SMILES comes first, the peptide text is derived from it. Bridges are numbered along the chain shown (N, C = ends). [ ]: non-standard residue; d: D form. The star is where a group is joined. X1 = CCC(C)C(N)C1=NC(C(=O)*)CS1; dOrn = NCCC[C@@H](N)C(=O)O
Experiment: qHTS drug screen for cell cycle checkpoint inhibitors in PARPi-resistant BRCA-mutant ovarian cancer cell lines. (AID 1963452)
Details: PEO1/OlaR viability, CellTiter-Glo luminescence, 96 h
Outline: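 PEO1, PEO4 and PEO1/OlaR ovarian cancer cells, 600 per well, exposed 96 h at 37C to a dilution series. Viability read by CellTiter-Glo luminescence, normalized to DMSO and empty wells; activity summarized as Z-AUC.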
Potency means the concentration at half of the fitted maximal effect.

SMILES | Potency
CCCCC(=O)OCC(=O)[C@]1(O)Cc2c(O)c3c(c(O)c2[C@@H](O[C@H]2C[C@H](NC(=O)C(F)(F)F)[C@H](O)[C@H](C)O2)C1)C(=O)c1c(OC)cccc1C3=O | 549 nM (active)
COc1cc(N2CCC(N(C)C)CC2)ccc1Nc1ncc(Cl)c(Nc2ccccc2P(C)(C)=O)n1 | 436 nM (active)
Cc1nc2c(-c3cnc(N)nc3)nc(N3CCOCC3)nc2n1C(C)C | 436 nM (active)

Same assay, conditions: PEO1/OlaR viability, CellTiter-Glo luminescence, 96 h; stronger effect = lower value

SMILES | Z-AUC
COc1ccc2cc(OCC3(C(=O)O)CN(C(=O)c4ccc(F)cc4)C3)ccc2c1 | -0.285
Cc1nnc(C(C)C)n1C1CC2CCC(C1)N2CC[C@H](NC(=O)C1CCC(F)(F)CC1)c1ccccc1 (stereo partly drawn) | 1.09 and 0.404
CCOC(=O)c1ccnc(CNCC(=O)N(CC)CCN(C)C)c1 | 1.38
O=C(NCC(=O)N1CC[C@H](NC2CCC(O)(c3ccc(-c4ncccn4)cn3)CC2)C1)c1cccc(C(F)(F)F)c1 (stereo partly drawn) | -0.56
CCNC(=O)CCC/C=C\C[C@@H]1[C@@H](/C=C/C(O)CCc2ccccc2)[C@@H](O)C[C@@H]1O (stereo partly drawn) | 1.72
CC1(C)O[C@@H]2C[C@H]3[C@@H]4CCC5=CC(=O)C=C[C@]5(C)[C@H]4[C@@H](O)C[C@]3(C)[C@]2(C(=O)CO)O1 | 0.315
COc1cc(N2CCC(O)CC2)ccc1Nc1cc(Nc2ccccc2S(=O)(=O)C(C)C)c2cc[nH]c2n1 | 0.976
CCCCN(CCCC)C(=O)CN1C[C@H](c2ccc3c(c2)OCO3)[C@@H](C(=O)O)[C@@H]1c1ccc(OC)cc1 | 0.882
CCc1nc(C(N)=O)c(Nc2ccc(N3CCC(N4CCN(C)CC4)CC3)c(OC)c2)nc1NC1CCOCC1 | 1.23
CCCOc1ccn2c(C(C)=O)cc(-c3ccccc3S(C)(=O)=O)c2c1 | 2.02
CC(C)C(=O)OCC(=O)[C@@]12O[C@H](C3CCCCC3)O[C@@H]1C[C@H]1[C@@H]3CCC4=CC(=O)C=C[C@]4(C)[C@H]3[C@@H](O)C[C@@]12C | -0.223
O=c1ccn([C@@H]2O[C@H](CO)[C@@H](O)[C@H]2O)c(=O)[nH]1 | 1.3
CNc1nc(Nc2cnn([C@H]3CCN(C4COC4)C[C@@H]3F)c2Cl)ncc1C(F)(F)F | -0.479
CCN(c1cc(C#CCN2CCOCC2)cc(C(=O)NCc2c(C)cc(C)[nH]c2=O)c1C)C1CCC(N(C)CCOC)CC1 (stereo not drawn) | 0.159
Cc1cc(C)cc(NC(=O)Cc2ccc(OC(C)(C)C(=O)O)cc2)c1 | -0.433
C[C@H](CCC(=O)O)[C@H]1CC[C@H]2[C@@H]3[C@H](O)C[C@@H]4C[C@H](O)CC[C@]4(C)[C@H]3CC[C@]12C | 1.79
CCC(C)C(N)C1=NC(C(=O)N[C@@H](CC(C)C)C(=O)N[C@H](CCC(=O)O)C(=O)N[C@H](C(=O)N[C@H]2CCCCNC(=O)[C@H](CC(N)=O)NC(=O)[C@@H](CC(=O)O)NC(=O)[C@H](Cc3cnc[nH]3)NC(=O)[C@@H](Cc3ccccc3)NC(=O)[C@H]([C@@H](C)CC)NC(=O)[C@@H](CCCN)NC2=O)[C@@H](C)CC)CS1 (stereo partly drawn) (X1-L[dE]IK[dOrn]I[dF]H[dD]N; lactam 4-C) | 0.134
O=C(O)c1cnn(-c2nc3cc(OC(F)(F)F)c(Cl)cc3[nH]2)c1 | 0.292
Cc1c(-c2ccnn2C)cc(C(=O)NCc2ccc(S(C)(=O)=O)cn2)c(=O)n1-c1cccc(C(F)(F)F)c1 | -0.519
O=C(Nc1cccnn1)N1CCC(=Cc2cccc(Oc3ccc(C(F)(F)F)cn3)c2)CC1 | -0.753
N#Cc1ccnc(N2C(=O)CC[C@H]2C(=O)N(c2cncc(F)c2)[C@H](C(=O)NC2CC(F)(F)C2)c2ccccc2Cl)c1 | 1.18
Cc1cccc(-c2[nH]c(CNc3ccccc3F)nc2-c2ccc3ncnn3c2)n1 | -0.298
CN(NC(=O)CC(=O)NN(C)C(=S)c1ccccc1)C(=S)c1ccccc1 | 1.67
Cc1ccc(C(=O)Nc2ccc(Oc3cc4cnn(C)c4cc3-c3cn[nH]c3)c(F)c2)c(=O)n1-c1ccc(F)cc1 | -0.0237
Nc1ccn([C@@H]2C(F)=C(CO)[C@@H](O)[C@H]2O)c(=O)n1 | 0.41
